Assay outcomes as filed in PubChem BioAssay.
Hits are enriched below; roughly 11% of the tested compounds scored in any of these assays.
KDM4E inh: qHTS Assay for Inhibitors of Human Jumonji Domain Containing 2E (JMJD2E); AID 2147, 2009; Lysine-specific demethylase 4E (Homo sapiens), B2RXH2; Potency, µM (series often up to 57.1 µM), for inactives: top-dose activity change, negative = inhibition, most hits filed as inhibitors; JMJD2E catalytic domain, FDH-coupled NADH fluorescence (FDH is formaldehyde dehydrogenase); hit rate 1.6% among 230,000;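 note: potency is the fitted concentration of half-maximal effect; 0% = wells with enzyme and -100% = buffer wells without enzyme; nearly all actives have a fitted effect of over 50% in size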
Target sequence (B2RXH2 1-337 limits assumed): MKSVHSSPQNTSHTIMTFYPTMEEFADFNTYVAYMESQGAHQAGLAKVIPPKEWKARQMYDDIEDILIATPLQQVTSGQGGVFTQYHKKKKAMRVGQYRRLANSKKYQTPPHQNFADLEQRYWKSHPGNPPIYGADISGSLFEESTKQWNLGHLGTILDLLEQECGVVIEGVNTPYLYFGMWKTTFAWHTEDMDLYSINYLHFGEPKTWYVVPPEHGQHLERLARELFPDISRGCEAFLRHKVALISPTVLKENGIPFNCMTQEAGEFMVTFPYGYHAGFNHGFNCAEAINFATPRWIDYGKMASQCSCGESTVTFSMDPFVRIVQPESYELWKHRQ
HPGD inh: qHTS Assay for Inhibitors of HPGD (15-Hydroxyprostaglandin Dehydrogenase); 15-hydroxyprostaglandin dehydrogenase [NAD(+)] (Homo sapiens), P15428; Potency, µM, for inactives: top-dose activity change, negative = inhibition, hits mostly inhibitors; hit rate 4.3% among 150,000; purified HPGD, NADH fluorescence kinetic, PGE2 substrate; AID 894, 2007; note: potency is the fitted concentration of half-maximal effect; % is set by controls: 0 for no effect and ±100 for the full control effect
Target sequence (P15428 whole entry, looked up): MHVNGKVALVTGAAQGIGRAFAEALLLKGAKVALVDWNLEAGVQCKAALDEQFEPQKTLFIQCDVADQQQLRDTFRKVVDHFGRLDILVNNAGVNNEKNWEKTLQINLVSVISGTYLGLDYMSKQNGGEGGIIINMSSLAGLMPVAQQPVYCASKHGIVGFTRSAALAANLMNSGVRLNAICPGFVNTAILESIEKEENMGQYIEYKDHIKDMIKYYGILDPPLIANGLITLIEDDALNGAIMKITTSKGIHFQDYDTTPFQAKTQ
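NADH formation kinetics: reaction with 30 uM PGE2 and 1 mM NAD+ (final), 20 nM enzyme, Tris-HCl pH 8 with Tween 20, after 15 min compound preincubation at room temperature. Fluorescence change, last versus first of five reads.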
PNC assembly inh: High Content Assay for Compounds that inhibit the Assembly of the Perinucleolar Compartment. PC3M PTB-GFP, PNC prevalence imaging, 16 h; stronger effect = lower value. activity change (PNC), negative = inhibition, % at 10 µM. hit rate 3.1% among 140,000. AID 2417, 2010;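 active = readout at or below -70, meaning at least 70% loss of cells showing the perinucleolar compartment, a nuclear body marking cancer cells; inconclusive = readout between -30 and a set limit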;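 note: plate controls were DMSO wells for no effect and camptothecin positive control wells for full effect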
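Read-out is percentage of cells bearing a perinucleolar compartment, from automated 20x imaging of fixed, Hoechst-stained PC3M PTB-GFP cells. Cells were seeded 4 h, then exposed 16 h to compound (23 nl of library stock) in duplicate plates.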
ALDH1A1 inh: qHTS Assay for Inhibitors of Aldehyde Dehydrogenase 1 (ALDH1A1). Aldehyde dehydrogenase 1A1 (Homo sapiens), P00352. Potency, µM (highest dose often 75.3 µM), without a hit: top-dose activity, negative = inhibition, usual class: inhibitors. hit rate 7.3% among 220,000. Purified ALDH1A1, NADH fluorescence, propionaldehyde substrate;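 note: potency is the fitted concentration of half-maximal effect; plate controls were no enzyme wells and a reference inhibitor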
HPGD inh cf: Confirmation qHTS Assay for Inhibitors of HPGD (15-Hydroxyprostaglandin Dehydrogenase). recombinant HPGD, NADH fluorescence, PGE2 substrate. Potency, µM (highest dose often 57.1 µM), inactives show top-dose activity change, negative = inhibition, actives largely listed as inhibitors. hit rate 90% among 90. AID 2429, 2010. shares compounds with HPGD inh; calls by dose curve
The depositor's hits bear a star; [ ] = remark or other dose. Unless noted, calls come from the whole dose curve; as a rule, active = well fitted inhibition curve with a large enough effect (not every such curve was filed as active); inconclusive = small, poorly fitted or top-dose-only effect, or another doubt; inactive = no such curve, though single readings can be large or run the other way.

N#CCCSC(=S)[C@H]1CCCC1=N was read as HPGD inh -8% and ALDH1A1 inh 4%[13.5 µM].
COc1ccc(N2CCN(C(=O)c3ccc(CSc4ccccc4)cc3)CC2)cc1 was read as KDM4E inh 3%, HPGD inh -12%, PNC assembly inh 18, ALDH1A1 inh 0% and HPGD inh cf -20%.
`CCOC(=O)c1[nH]c(C)c(C(=O)NC2CCCCCC2)c1C` gave KDM4E inh 10%, HPGD inh -2%, PNC assembly inh 9 and ALDH1A1 inh -3%.
CCCCCCCCNC(=S)NCCN1CCCCC1 was read as KDM4E inh inconclusive and ALDH1A1 inh -7%.
`COc1ccc(S(=O)(=O)N(C)c2ccc(C(=O)N3CCC(C(N)=O)CC3)cc2)cc1` gave KDM4E inh -3%, HPGD inh -11%, PNC assembly inh 8, ALDH1A1 inh -5% and HPGD inh cf -25%.
O=C(c1ccc(N2C(=O)C3CCCCC3C2=O)cc1)N1CCCCC1 (centres undefined) was read as KDM4E inh 6%, HPGD inh 1µM*, PNC assembly inh 15, ALDH1A1 inh inconclusive and HPGD inh cf 0.56µM*.
For O=c1[nH]c(SCc2ccccc2Cl)nc2c1CCC2 the results were KDM4E inh -3%, HPGD inh 1µM*, PNC assembly inh -101*, ALDH1A1 inh -4% and HPGD inh cf 2.2µM*.
CC1=CCC2C(=O)N(c3ccc(C(=O)N4CCCCCC4)cc3)C(=O)C2C1 (centres undefined) was read as KDM4E inh 1%, HPGD inh 1.4µM*, PNC assembly inh 26, ALDH1A1 inh inconclusive and HPGD inh cf 0.79µM*.
For C/C=C1\C(=O)CC2C3CCC4=CC(=O)CC[C@]4(C)C3CC[C@]12C (some centres undefined) the results were KDM4E inh 3%, HPGD inh -12% and ALDH1A1 inh 4%.
`COc1ccccc1C1(O)CCN(CC(=O)Nc2nc(-c3ccccc3)cs2)CC1` gave KDM4E inh -12% and ALDH1A1 inh 7%.
CCCS(=O)(=O)c1nc(S(=O)(=O)c2ccc(C)cc2)c(NCCCN(C)C)s1 was read as KDM4E inh -14% and ALDH1A1 inh inconclusive.
Screening COCCNC(=O)c1nc2c(nnn2Cc2cc(C)ccc2C)c(=O)[nH]1 returned KDM4E inh -6%, HPGD inh 0.2µM*, PNC assembly inh inconclusive, ALDH1A1 inh inconclusive and HPGD inh cf 0.71µM*.
For O=C(NCCN1CCCCC1)c1ccc(I)cc1 the results were KDM4E inh -1%, HPGD inh -3% and ALDH1A1 inh 2%.
Screening Cc1cccc(NC(=O)COC(=O)c2ccc3c(c2)OCO3)c1C returned KDM4E inh -11% and ALDH1A1 inh inconclusive.
Screening O=c1c2ccccc2sn1-c1cc(S(=O)(=O)N2CCOCC2)ccc1N1CCCC1 returned KDM4E inh 14µM*, HPGD inh 0.22µM*, PNC assembly inh -108*, ALDH1A1 inh 0.022µM* and HPGD inh cf 2.5µM*.
Screening O=C(/C=C/c1ccccc1)c1ccc(O[C@H]2OC(CO)C(O)C(O)C2O)cc1O (some centres undefined) returned KDM4E inh 2%, HPGD inh -7% and ALDH1A1 inh -5%.
For CN(C)C(=O)c1ccc(-c2nc(NCc3ccccc3)c3ccccc3n2)cc1 the results were KDM4E inh 0%, HPGD inh inconclusive, ALDH1A1 inh 2% and HPGD inh cf 14µM*.
Screening O=C(c1ccc2c(=O)n(Cc3ccc4c(c3)OCO4)c(=S)[nH]c2c1)N1CCCCC1 returned KDM4E inh 3%, HPGD inh 0.4µM*, PNC assembly inh inconclusive, ALDH1A1 inh 2% and HPGD inh cf inconclusive.
Cc1ccc(C)c(Cn2nnc3c(=O)[nH]c(C(=O)NCC4CCCO4)nc32)c1 (centres undefined) was read as KDM4E inh 0%, HPGD inh 1.3µM*, PNC assembly inh -3, ALDH1A1 inh -11% and HPGD inh cf 0.4µM*.
O=C(c1ccc(N2C(=O)C3CC=C(Cl)CC3C2=O)cc1)N1CCCCC1 (centres undefined) was read as KDM4E inh 5%, HPGD inh 0.5µM*, PNC assembly inh -25, ALDH1A1 inh 18µM* and HPGD inh cf 0.25µM*.
Screening CC1CCCN(C(=O)c2ccc(COc3ccccc3Br)cc2)C1 (centres undefined) returned KDM4E inh -2%, HPGD inh 0.089µM*, PNC assembly inh 31, ALDH1A1 inh 25µM* and HPGD inh cf 0.13µM*.
`Cc1ccc(S(=O)(=O)/N=C(\c2ccccc2)N(C)S(=O)(=O)c2ccccc2)cc1` gave KDM4E inh inconclusive, HPGD inh -9%, PNC assembly inh -12 and ALDH1A1 inh inconclusive.
`COc1ccc(/C=C/C(=O)N(Cc2cccs2)C2CCS(=O)(=O)C2)cc1` (centres undefined) gave KDM4E inh 3%.
For Oc1ccc2c(c1)OCO2 the results were HPGD inh -4% and ALDH1A1 inh 6%.
Screening CCOC(=O)c1sc(NC(=O)CSc2n[nH]c(-c3ccccc3)n2)c(C#N)c1C returned KDM4E inh inconclusive, HPGD inh 1µM*, PNC assembly inh 21, ALDH1A1 inh 2.8µM* and HPGD inh cf 1.1µM*.
For O=C(Oc1coc(CSc2nnc(NC(=O)c3cccs3)s2)cc1=O)c1ccccc1 the results were KDM4E inh inconclusive, HPGD inh -20%, PNC assembly inh inconclusive and ALDH1A1 inh inconclusive.
Screening CN(C)C(=O)c1ccc(-c2nc(N(C)C)c3ccccc3n2)cc1 returned KDM4E inh inconclusive, HPGD inh 0.32µM*, ALDH1A1 inh inconclusive and HPGD inh cf 2.5µM*.
`Cc1cccc(CNc2ncncc2-c2ccccc2Cl)c1` gave ALDH1A1 inh 4%.
`Cc1ccc(-c2ccc(SCC(=O)N3CCN(c4ccccc4)CC3)nn2)cc1` gave KDM4E inh -2%, HPGD inh -6%, PNC assembly inh 30 and ALDH1A1 inh -4%.
